For 31 compounds, outcome and AC50 results are on record in PubChem BioAssay (EPA / NIEHS).

Test [1] in a line: TOX21_p53_BLA_p2_viability: Viability Assessment in the Tox21 HCT-116 p53 Agonism Beta-lactamase Assay, Phase 2 (AID 2283591).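 Also: compound exposure lasted 16 h at 37 °C; actives lower the ATP signal meaning cytotoxicity.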 The method in brief:
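HCT-116 p53-bla cells (4000/well) rested 5 h at 37C, then received compounds in DMSO (217-fold dilution) for 16 h at 37C, 5% CO2. After the CCF4 read, CellTiter-Glo was added; ATP luminescence was read after 30 min at room temperature.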

For test [2], the target named is Cellular tumor antigen p53 (Homo sapiens) (UniProt P04637). Kind of test: TOX21_p53_BLA_p2_ratio: Tox21 HCT-116 p53 Agonism Beta-lactamase Assay, Ratio, Phase 2 (AID 2283592). The method in brief: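 Plated HCT116 p53-bla cells (4000/well) received compound after 5 h, then 16 h at 37C/5% CO2. CCF4-AM added, 2 h RT. Ratio of 460 to 530 nm emission taken as the p53 reporter signal.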
Chain of Cellular tumor antigen p53 (Homo sapiens) (P04637 whole entry, looked up): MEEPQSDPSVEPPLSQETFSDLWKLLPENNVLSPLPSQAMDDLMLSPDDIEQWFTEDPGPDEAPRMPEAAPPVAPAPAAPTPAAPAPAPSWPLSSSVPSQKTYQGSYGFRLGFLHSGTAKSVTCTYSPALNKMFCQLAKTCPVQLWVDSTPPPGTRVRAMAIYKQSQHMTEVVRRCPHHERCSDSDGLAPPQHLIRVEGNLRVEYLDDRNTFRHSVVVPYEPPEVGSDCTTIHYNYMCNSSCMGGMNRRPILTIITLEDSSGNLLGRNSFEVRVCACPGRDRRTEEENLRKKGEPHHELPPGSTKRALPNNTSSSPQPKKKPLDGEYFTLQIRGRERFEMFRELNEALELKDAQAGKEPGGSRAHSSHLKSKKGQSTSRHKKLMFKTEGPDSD

The target is the same in test [3]. Kind of test: TOX21_p53_BLA_p3_ratio: Tox21 HCT-116 p53 Agonism Beta-lactamase Assay, Ratio, Phase 3 (AID 2283596). A digest of the protocol: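 Cells were seeded at 4000/well, rested 5 h at 37C, then dosed with DMSO compound solutions (217-fold dilution) for 16 h. CCF4-AM substrate was loaded for 2 h at room temperature, and the 460/530 nm emission ratio was fitted for gain of signal versus DMSO.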

The target is the same in test [4]. Kind of test: TOX21_p53_BLA_p5_ratio: Tox21 HCT-116 p53 Agonism Beta-lactamase Assay, Ratio, Phase 5 (AID 2283599). A digest of the protocol: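 HCT-116 cells carrying a p53-inducible beta-lactamase reporter were seeded at 4000 cells/well and dosed after 5 h with compound in DMSO (217-fold dilution). After 16 h at 37C, CCF4-AM substrate was added for 2 h, and the 460/530 nm emission ratio was scored as gain-of-signal versus DMSO.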

Test [5] has the same target. Put plainly: TOX21_p53_BLA_p4_ratio: Tox21 HCT-116 p53 Agonism Beta-lactamase Assay, Ratio, Phase 4 (AID 2283601). A digest of the protocol:
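HCT116 cells carrying an inducible beta-lactamase reporter were plated at 4000 cells/well, rested 5 h, then exposed to compounds in DMSO (217-fold dilution) for 16 h at 37C. CCF4-AM substrate was loaded 2 h at room temperature; 460/530 nm emission ratio scored gain-of-signal versus DMSO.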

Test [6] can be described thus: TOX21_p53_BLA_p5_viability: Viability Assessment in the Tox21 HCT-116 p53 Agonism Beta-lactamase Assay, Phase 5 (AID 2283600). The method in brief: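 Workflow: seed 4000 cells per well, wait 5 h, add compounds (DMSO, 217-fold dilution), incubate 16 h, load CCF4-AM 2 h, add CellTiter-Glo, read luminescence after 30 min.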
A short description of test [7]: CCTE_Harrill_HTTr_Viability_MCF7: CCTE's 6-hour Cell Viability Assessment for the High-Throughput Transcriptomics (HTTr) Platform, in MCF-7 cells cultured in DMEM + 10% fetal bovine serum, Harrill Lab (AID 2284010; active = hit-call score of the fitted dose curve at least 0.9, where 1 is the maximum; inactive = score below 0.9). The method in brief: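 Eight-point concentration series, six-hour exposure. Propidium iodide exclusion imaged to assess membrane integrity as a cytotoxicity readout; bidirectional fitting was done with DMSO as negative control and activity baseline.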

Test [8] is described as follows: CCTE_Harrill_HTTr_Apoptosis_MCF7: CCTE's 6-hour Apoptosis Assessment for the High-Throughput Transcriptomics (HTTr) Platform, in MCF-7 cells cultured in DMEM + 10% fetal bovine serum, Harrill Lab (AID 2284011; active = hit-call score of the fitted dose curve at least 0.9, where 1 is the maximum; inactive = score below 0.9). A digest of the protocol: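 MCF-7 (DMEM + 10% FBS), 384-well; 8-pt dilution series, 6 h chemical exposure; caspase-3/7 activation via CellEvent Caspase 3/7 Green, HCI; bidirectional fit vs DMSO.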

A short description of test [9]: CCTE_Harrill_HTTr_CellCount_MCF7: CCTE's Cell Proliferation Assessment for the High-Throughput Transcriptomics (HTTr) Platform, Harrill Lab (AID 2284012).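 Also: count of Hoechst-stained nuclei per well by high-content imaging in MCF-7 cells; cells exposed to compound for six hours; intended direction is loss of nuclei count meaning fewer cells.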 A digest of the protocol:
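For this full-screen endpoint, MCF-7 cultures received eight compound dilutions for six hours. Well nuclei counts from Hoechst imaging were analyzed relative to DMSO.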

Records with an inconclusive call do not appear. Active and inactive are the calls of the source. The calls were made as follows, unless noted: active = hit-call score of the fitted dose curve at least 0.9, where 1 is the maximum; inconclusive = response in the unintended direction; inactive = score below 0.9.

On to `N=C(N=C(N)N)N1CCOCC1`, for which the call in test [1], in test [2], in test [3], in test [4] and in test [5] was inactive.
On to `OC[C@@H](O)C(O)[C@H](O)CO`, for which the outcome in test [1], in test [2], in test [3], in test [4] and in [5] was inactive.
Consider `COC(=O)CCCCCCCCC(=O)OC`, for which the call in test [1], in test [2], in test [3], in [4] and in [5] was inactive.
With `O=C(O)c1cc(O)c2c(c1)[C@H]([C@H]1c3cc(C(=O)O)cc(O)c3C(=O)c3c(O[C@@H]4O[C@H](CO)[C@@H](O)[C@H](O)[C@H]4O)cccc31)c1cccc(O[C@@H]3O[C@H](CO)[C@@H](O)[C@H](O)[C@H]3O)c1C2=O`, the call in test [1], in [2], in test [3], in [4], in [6] and in test [5] was inactive.
Take `CC(C)c1ccccc1`: the call in [1], in [2], in test [3], in test [4] and in test [5] was inactive.
Regarding `C[C@]12C=CC(=O)C=C1CC[C@@H]1[C@@H]2[C@@H](O)C[C@@]2(C)[C@H]1CC[C@]2(O)C(=O)COC(=O)CCC(=O)O`, the compound was classed as inactive in [1], in [2], in test [3], in test [4] and in [5].
With `CN1CCC(=C2c3ccccc3C=Cc3ccccc32)CC1`, the AC50 (in general, the midpoint of the concentration-response curve, whichever way the signal moves) in test [1] was 39.3 µM (active); in test [2], 43.2 µM (active). In addition, the result in test [3], in test [4] and in test [5] was inactive.
In the case of `CN(C)CCC=C1c2ccccc2CSc2ccccc21`, the compound was classed as inactive in test [1], in test [2], in [3] and in test [4]. Also, the AC50 in test [5] was 16.6 µM (active).
As for `CC(C)OC(=O)Nc1ccc2nc(-c3cscn3)[nH]c2c1`, the outcome in test [1] was inactive. For the same compound, the AC50 in test [2] is 1.52 µM (active); in [3] it was 2.6 µM (active); in test [4], 2.33 µM (active); in test [5] it was 1.09 µM (active).
Consider `Cc1cccc(Br)c1`, for which the outcome in [1], in [2], in [3], in test [4] and in test [5] was inactive.
As for `FC(F)(F)C(F)(F)C(F)(F)C(F)(F)C(F)(F)F`, the call in test [1], in [2], in [3], in [4] and in test [5] was inactive.
For `C=CC(=O)OCCOC(=O)CCC(=O)O`, the compound was classed as inactive in test [1], in test [2], in test [3], in test [4] and in [5].
For `CCN(CC)CCOC(=O)c1ccc(N)cc1Cl`, the compound was classed as inactive in test [1], in test [2], in test [3], in [4] and in test [5].
In the case of `CC/C=C\C/C=C\C/C=C\C/C=C\C/C=C\C/C=C\CCC(=O)O`, the call in test [1], in test [2], in [3], in test [4] and in test [5] was inactive.
`CN(C)CCC(c1ccccc1)c1ccccn1` (configuration not stated): the call in test [1], in [2], in [3], in test [4], in test [6] and in [5] was inactive.
`C[C@@H]1CN(c2c(F)c(N)c3c(=O)c(C(=O)O)cn(C4CC4)c3c2F)C[C@H](C)N1`: the compound was classed as inactive in [1], in test [2], in [3], in [4], in test [6] and in [5]. The result in [7], in test [8] and in [9] was inactive.
As for `CC1(C)[C@H](C(=O)O)N2C(=O)C[C@H]2S1(=O)=O`, the call in test [1], in test [2], in test [3], in [4] and in test [5] was inactive.
As to `CC12CCC(C1)C(C)(C)C2=O` (configuration not stated), the outcome in [1], in [2], in [3], in [4] and in test [5] was inactive.
For `Cc1cc(=O)oc2cc(O)cc(O)c12`, the call in test [1], in test [2], in [3], in test [4] and in [6] was inactive. Also, the AC50 in [5] was 41.7 µM (active).
Consider `O=C(O)c1ccccc1C(=O)Nc1ccc(S(=O)(=O)Nc2nccs2)cc1`, for which the result in test [1], in test [2], in test [3], in test [4] and in test [5] was inactive.
Take `CC1CN(c2ccccc2)NC1=O` (configuration not stated): the outcome in test [1], in test [2], in [3], in test [4], in [6] and in test [5] was inactive.
With `CN(C)CCC[C@@]1(c2ccc(F)cc2)OCc2cc(C#N)ccc21`, the compound was called inactive in test [1], in test [2], in test [3], in test [4] and in [5].
Turning to `CCCCCCCCCCCCCCCC(=O)NCCO`, the call in test [1], in [2], in test [3], in test [4], in test [6] and in test [5] was inactive.
Take `CC(=C(CCOP(=O)(O)O)SC(=O)c1ccccc1)N(C=O)Cc1cnc(C)nc1N`: the compound was called inactive in test [1], in test [2], in test [3], in test [4] and in test [5].
Regarding `O=C1OCCN1N=Cc1ccc([N+](=O)[O-])o1`, the result in test [1], in test [2], in test [3], in test [4], in [6] and in [5] was inactive. For the same compound, the outcome in test [7] and in test [8] was inactive.
As to `Oc1cc(O)c(Cl)cc1Cl`, the call in [1], in [3], in test [4] and in test [5] was inactive. In [2], the AC50 was 64.5 µM (active).
As for `NC[C@@H]1O[C@H](O[C@H]2[C@@H](O)[C@H](O[C@@H]3[C@@H](O)[C@H](N)C[C@H](N)[C@H]3O[C@H]3O[C@H](CO)[C@@H](O)[C@H](O)[C@H]3N)O[C@@H]2CO)[C@H](N)[C@@H](O)[C@@H]1O`, the outcome in test [1], in test [2], in test [3], in test [4] and in test [5] was inactive.
Consider `Cc1cccc([N+](=O)[O-])c1C(=O)O`, for which the result in test [1], in [2], in test [3], in test [4] and in test [5] was inactive.
`CN(C)c1ccc(CCO)cc1`: the compound was called inactive in test [1], in test [2], in test [3], in test [4] and in [5].
Consider `O=[N+]([O-])c1cccc(S(=O)(=O)NCCNS(=O)(=O)c2cccc([N+](=O)[O-])c2)c1`, for which the compound was called inactive in test [1], in test [2], in [3], in test [6] and in [5].
As for `CC[N+](CC)(CC)CCC(O)(c1ccccc1)C1CCCCC1` (configuration not stated), the compound was classed as inactive in test [1], in [2], in [3], in test [6] and in [5].
